These results are taken from PMC7862700, “An all-to-all approach to the identification of sequence-specific readers for epigenetic DNA modifications on cytosine”.

One test has as its target T1, ELK1 (Homo sapiens, UniProt P19419 1-428).
T1 sequence: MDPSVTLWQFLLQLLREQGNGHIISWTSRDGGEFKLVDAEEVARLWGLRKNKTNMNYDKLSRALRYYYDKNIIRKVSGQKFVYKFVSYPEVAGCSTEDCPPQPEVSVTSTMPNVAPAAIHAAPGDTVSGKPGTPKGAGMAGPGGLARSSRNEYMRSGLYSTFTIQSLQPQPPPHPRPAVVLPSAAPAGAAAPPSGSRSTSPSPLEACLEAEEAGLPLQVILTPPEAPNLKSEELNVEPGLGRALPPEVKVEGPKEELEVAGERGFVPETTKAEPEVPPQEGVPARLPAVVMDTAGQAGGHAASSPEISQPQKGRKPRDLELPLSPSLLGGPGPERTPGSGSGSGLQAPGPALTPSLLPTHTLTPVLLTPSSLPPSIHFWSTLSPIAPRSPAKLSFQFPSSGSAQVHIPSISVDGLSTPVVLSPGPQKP
Description: DAPPL (digital affinity profiling via proximity ligation, sequencing); 10 mM Tris-HCl pH 7.5, 50 mM NaCl, 1 mM DTT, 4% glycerol, room temperature, 30 min; GST-TFs on glutathione beads, 16-mer random dsDNA library, 0.1% formaldehyde crosslink after washing; high values mean tight binding. The settings on record: protein: recombinant; tags: N-terminal GST; dsDNA, one strand shown. The method, boiled down: (§1)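 Human transcription factors carrying a GST fusion were produced in yeast, bound to glutathione beads, tagged with DNA barcodes and pooled together with a tag-only sample. Each pool was held with 200 nmole of a random double-stranded 16-mer DNA library in Tris/NaCl/DTT/glycerol buffer for 30 min at room temperature, then washed, crosslinked in 0.1% formaldehyde, proximity-ligated with BsaI/T4 ligase (1 h, 37 °C), PCR-amplified and sequenced on an Illumina NextSeq500. Binding signal is the read frequency of each hexamer for a given factor divided by its frequency in the tag-only sample.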
In the case of TGCTCT, the binding signal is 1.48 fold enrichment (6-mer frequency, TF over GST control).

In the case of AACAAA, the binding signal was 1.16 fold enrichment (6-mer frequency, TF over GST control).

As for CTTATT, the binding signal is 1.39 fold enrichment (6-mer frequency, TF over GST control).

In the case of TCGTTT, the binding signal is 1.21 fold enrichment (6-mer frequency, TF over GST control).

With TTTTGG, the binding signal was 1.42 fold enrichment (6-mer frequency, TF over GST control).

Take TAAAGT: the binding signal is 1.14 fold enrichment (6-mer frequency, TF over GST control).

For the sequence GCCCTA, the binding signal was 1.24 fold enrichment (6-mer frequency, TF over GST control).

Consider TTAGCA, for which the binding signal is 1.19 fold enrichment (6-mer frequency, TF over GST control).

Consider GCCTTC, for which the binding signal was 1.51 fold enrichment (6-mer frequency, TF over GST control).

Take ATAGAT: the binding signal was 1.14 fold enrichment (6-mer frequency, TF over GST control).

For TTTAGC, the binding signal was 1.05 fold enrichment (6-mer frequency, TF over GST control).

As to GCTAAT, the binding signal is 1.18 fold enrichment (6-mer frequency, TF over GST control).

On to TATATA, for which the binding signal is 1.37 fold enrichment (6-mer frequency, TF over GST control).

For the sequence AATTAG, the binding signal was 1.09 fold enrichment (6-mer frequency, TF over GST control).

GTAATA: the binding signal was 1.21 fold enrichment (6-mer frequency, TF over GST control).

As to CTCCCC, the binding signal is 1.31 fold enrichment (6-mer frequency, TF over GST control).

As for GATTCC, the binding signal was 1.05 fold enrichment (6-mer frequency, TF over GST control).

With CCTTCC, the binding signal was 2.68 fold enrichment (6-mer frequency, TF over GST control).

Turning to TTCTTC, the binding signal was 1.87 fold enrichment (6-mer frequency, TF over GST control).

Turning to GAATAA, the binding signal was 1.08 fold enrichment (6-mer frequency, TF over GST control).

For CTACTA, the binding signal is 1.36 fold enrichment (6-mer frequency, TF over GST control).

Consider ACTCTG, for which the binding signal is 1.23 fold enrichment (6-mer frequency, TF over GST control).

As to TTCACT, the binding signal is 1.32 fold enrichment (6-mer frequency, TF over GST control).

CCTGAC: the binding signal was 1.57 fold enrichment (6-mer frequency, TF over GST control).

For the sequence TTCAAA, the binding signal is 1.23 fold enrichment (6-mer frequency, TF over GST control).

Regarding CGCCTT, the binding signal is 1.43 fold enrichment (6-mer frequency, TF over GST control).

With CCATTT, the binding signal is 1.29 fold enrichment (6-mer frequency, TF over GST control).

In the case of ACCCTA, the binding signal is 1.36 fold enrichment (6-mer frequency, TF over GST control).

CTTAAT: the binding signal is 1.2 fold enrichment (6-mer frequency, TF over GST control).

Take TACGCG: the binding signal was 1.14 fold enrichment (6-mer frequency, TF over GST control).

Turning to ACGTTT, the binding signal was 1.18 fold enrichment (6-mer frequency, TF over GST control).

As to GGACCT, the binding signal was 1.37 fold enrichment (6-mer frequency, TF over GST control).

GCTTTG: the binding signal was 1.1 fold enrichment (6-mer frequency, TF over GST control).

Turning to AACTTT, the binding signal was 1.27 fold enrichment (6-mer frequency, TF over GST control).

Take ACTACT: the binding signal was 1.25 fold enrichment (6-mer frequency, TF over GST control).

Turning to GAAATA, the binding signal was 1.42 fold enrichment (6-mer frequency, TF over GST control).

Turning to TAACTA, the binding signal was 1.29 fold enrichment (6-mer frequency, TF over GST control).

For the sequence TATTAT, the binding signal was 1.27 fold enrichment (6-mer frequency, TF over GST control).

Consider GAACCT, for which the binding signal is 1.27 fold enrichment (6-mer frequency, TF over GST control).

Consider GCTCAC, for which the binding signal was 1.51 fold enrichment (6-mer frequency, TF over GST control).

The next test concerns the target T2, GABPA (Homo sapiens, UniProt Q06546 1-454).
T2 sequence: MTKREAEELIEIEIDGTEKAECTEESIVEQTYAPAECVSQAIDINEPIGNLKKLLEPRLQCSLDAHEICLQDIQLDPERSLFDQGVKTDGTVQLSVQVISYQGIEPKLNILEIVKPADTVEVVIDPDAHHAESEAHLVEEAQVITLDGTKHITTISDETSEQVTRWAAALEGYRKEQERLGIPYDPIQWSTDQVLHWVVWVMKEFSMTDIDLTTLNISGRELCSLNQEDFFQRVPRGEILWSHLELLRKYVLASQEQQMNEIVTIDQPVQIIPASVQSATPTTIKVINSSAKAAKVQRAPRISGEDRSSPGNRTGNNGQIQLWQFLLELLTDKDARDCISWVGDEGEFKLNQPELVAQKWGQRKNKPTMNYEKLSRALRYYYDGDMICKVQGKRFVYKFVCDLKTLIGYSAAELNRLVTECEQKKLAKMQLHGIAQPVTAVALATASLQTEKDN
The test is described as above. The settings on record: protein: recombinant; tags: N-terminal GST; dsDNA, one strand shown. The method, boiled down:
as §1
Consider TGCTCT, for which the binding signal is 1.35 fold enrichment (6-mer frequency, TF over GST control).

As for AACAAA, the binding signal is 1.1 fold enrichment (6-mer frequency, TF over GST control).

With CTTATT, the binding signal is 1.41 fold enrichment (6-mer frequency, TF over GST control).

In the case of TCGTTT, the binding signal was 1.28 fold enrichment (6-mer frequency, TF over GST control).

As for TTTTGG, the binding signal is 1.47 fold enrichment (6-mer frequency, TF over GST control).

In the case of TAAAGT, the binding signal was 1.24 fold enrichment (6-mer frequency, TF over GST control).

For GCCCTA, the binding signal was 1.21 fold enrichment (6-mer frequency, TF over GST control).

For TTAGCA, the binding signal was 1.16 fold enrichment (6-mer frequency, TF over GST control).

As for GCCTTC, the binding signal was 1.54 fold enrichment (6-mer frequency, TF over GST control).

As for ATAGAT, the binding signal is 1.17 fold enrichment (6-mer frequency, TF over GST control).

With TTTAGC, the binding signal is 1.2 fold enrichment (6-mer frequency, TF over GST control).

Regarding GCTAAT, the binding signal is 1.17 fold enrichment (6-mer frequency, TF over GST control).

Take TATATA: the binding signal was 1.26 fold enrichment (6-mer frequency, TF over GST control).

With AATTAG, the binding signal is 1.13 fold enrichment (6-mer frequency, TF over GST control).

Take GTAATA: the binding signal is 1.09 fold enrichment (6-mer frequency, TF over GST control).

As for CTCCCC, the binding signal is 1.41 fold enrichment (6-mer frequency, TF over GST control).

Take GATTCC: the binding signal was 1.08 fold enrichment (6-mer frequency, TF over GST control).

In the case of CCTTCC, the binding signal is 2.22 fold enrichment (6-mer frequency, TF over GST control).

Take TTCTTC: the binding signal was 1.79 fold enrichment (6-mer frequency, TF over GST control).

Consider GAATAA, for which the binding signal is 1.07 fold enrichment (6-mer frequency, TF over GST control).

CTACTA: the binding signal is 1.34 fold enrichment (6-mer frequency, TF over GST control).

ACTCTG: the binding signal was 1.38 fold enrichment (6-mer frequency, TF over GST control).

Consider TTCACT, for which the binding signal is 1.33 fold enrichment (6-mer frequency, TF over GST control).

For CCTGAC, the binding signal is 1.49 fold enrichment (6-mer frequency, TF over GST control).

In the case of TTCAAA, the binding signal was 1.4 fold enrichment (6-mer frequency, TF over GST control).

As for CGCCTT, the binding signal was 1.45 fold enrichment (6-mer frequency, TF over GST control).

Regarding CCATTT, the binding signal is 1.42 fold enrichment (6-mer frequency, TF over GST control).

In the case of ACCCTA, the binding signal is 1.25 fold enrichment (6-mer frequency, TF over GST control).

Regarding CTTAAT, the binding signal is 1.34 fold enrichment (6-mer frequency, TF over GST control).

On to TACGCG, for which the binding signal is 1.24 fold enrichment (6-mer frequency, TF over GST control).

Take ACGTTT: the binding signal is 1.18 fold enrichment (6-mer frequency, TF over GST control).

With GGACCT, the binding signal is 1.41 fold enrichment (6-mer frequency, TF over GST control).

For the sequence GCTTTG, the binding signal is 1.11 fold enrichment (6-mer frequency, TF over GST control).

On to AACTTT, for which the binding signal was 1.17 fold enrichment (6-mer frequency, TF over GST control).

As to ACTACT, the binding signal is 1.28 fold enrichment (6-mer frequency, TF over GST control).

As for GAAATA, the binding signal was 1.48 fold enrichment (6-mer frequency, TF over GST control).

Take TAACTA: the binding signal is 1.46 fold enrichment (6-mer frequency, TF over GST control).

Consider TATTAT, for which the binding signal was 1.21 fold enrichment (6-mer frequency, TF over GST control).

Regarding GAACCT, the binding signal is 1.06 fold enrichment (6-mer frequency, TF over GST control).

As to GCTCAC, the binding signal was 1.65 fold enrichment (6-mer frequency, TF over GST control).

The target of another test is T3, ERG (Homo sapiens, UniProt P11308 1-479).
T3 sequence: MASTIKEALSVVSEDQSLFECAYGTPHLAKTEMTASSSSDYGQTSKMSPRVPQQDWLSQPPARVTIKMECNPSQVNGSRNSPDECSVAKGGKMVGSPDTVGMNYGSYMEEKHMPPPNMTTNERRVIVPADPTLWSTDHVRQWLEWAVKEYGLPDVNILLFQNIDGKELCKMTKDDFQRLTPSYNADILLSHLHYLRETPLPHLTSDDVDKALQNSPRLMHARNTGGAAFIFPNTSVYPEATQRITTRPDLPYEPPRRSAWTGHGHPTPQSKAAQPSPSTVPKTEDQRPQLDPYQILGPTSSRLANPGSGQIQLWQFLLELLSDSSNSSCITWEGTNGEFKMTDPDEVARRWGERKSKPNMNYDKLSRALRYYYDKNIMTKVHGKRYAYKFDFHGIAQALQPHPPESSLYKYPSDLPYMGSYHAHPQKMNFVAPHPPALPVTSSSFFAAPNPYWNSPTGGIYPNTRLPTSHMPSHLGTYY
The test is described as above. The settings on record: protein: recombinant; tags: N-terminal GST; dsDNA, one strand shown. The method, boiled down:
as §1
Turning to TGCTCT, the binding signal is 1.26 fold enrichment (6-mer frequency, TF over GST control).

As for AACAAA, the binding signal is 1.18 fold enrichment (6-mer frequency, TF over GST control).

As to CTTATT, the binding signal is 1.53 fold enrichment (6-mer frequency, TF over GST control).

As for TCGTTT, the binding signal is 1.15 fold enrichment (6-mer frequency, TF over GST control).

As to TTTTGG, the binding signal was 1.26 fold enrichment (6-mer frequency, TF over GST control).

For TAAAGT, the binding signal is 1.17 fold enrichment (6-mer frequency, TF over GST control).

On to GCCCTA, for which the binding signal was 1.15 fold enrichment (6-mer frequency, TF over GST control).

On to TTAGCA, for which the binding signal was 1.3 fold enrichment (6-mer frequency, TF over GST control).

Regarding GCCTTC, the binding signal was 1.52 fold enrichment (6-mer frequency, TF over GST control).

Consider ATAGAT, for which the binding signal is 1.11 fold enrichment (6-mer frequency, TF over GST control).

Take TTTAGC: the binding signal is 1.16 fold enrichment (6-mer frequency, TF over GST control).

Regarding GCTAAT, the binding signal is 1.13 fold enrichment (6-mer frequency, TF over GST control).

With TATATA, the binding signal is 1.3 fold enrichment (6-mer frequency, TF over GST control).

For AATTAG, the binding signal was 1.11 fold enrichment (6-mer frequency, TF over GST control).

Take GTAATA: the binding signal was 1.15 fold enrichment (6-mer frequency, TF over GST control).

In the case of CTCCCC, the binding signal was 1.45 fold enrichment (6-mer frequency, TF over GST control).

Consider GATTCC, for which the binding signal was 1.2 fold enrichment (6-mer frequency, TF over GST control).

As for CCTTCC, the binding signal is 3.03 fold enrichment (6-mer frequency, TF over GST control).

In the case of TTCTTC, the binding signal is 1.87 fold enrichment (6-mer frequency, TF over GST control).

For the sequence GAATAA, the binding signal was 1.06 fold enrichment (6-mer frequency, TF over GST control).
